# Test results taken from PubChem BioAssay (Tox21).
# Unmarked numbers belong to inactive results. Results filed as inconclusive are left out. Entries that show only a call come without a potency. The source made the active and inactive calls. Unless noted, calls come from the whole dose curve; as a rule, active = well fitted curve in the direction sought with a large enough effect in the repeat runs; inconclusive = weak or mixed curves; inactive = no such curve, though single readings can be large; an effect the other way counts as inactive or inconclusive.
# Experiments:
# [1] = qHTS assay to identify small molecule agonists of the estrogen receptor alpha (ER-alpha) signaling pathway in the presence of an antagonist - cell viability counter screen (AID 1259386); details: VM7Luc4E2 viability, CellTiter-Fluor fluorescence, 22 h; series mostly up to 92.4 µM;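 note: cells exposed to compounds for 22 h at 37 °C before the viability read; nearly all actives have a fitted effect of over 30% in size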
# Procedure, shortened: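 VM7Luc4E2, stripped-serum pre-culture 5 d; 24hr plating; +ICI-182,780 10.0nM final; cpds 15 conc, 22hr, 37C/5% CO2; CellTiter-Fluor added at 21hr, fluorescence 1hr later.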
# [2] = molecular target: Progesterone receptor (Homo sapiens) (UniProt P06401); assay: qHTS assay to identify small molecule agonists of the progesterone receptor (PR) signaling pathway (AID 1346784; calls by dose curve; note: nearly all actives have a fitted effect of over 30% in size); details: PR-UAS-bla HEK293T, beta-lactamase FRET ratio, 16 h; series mostly up to 92.4 µM
# Progesterone receptor (Homo sapiens), sequence (P06401 whole entry, looked up): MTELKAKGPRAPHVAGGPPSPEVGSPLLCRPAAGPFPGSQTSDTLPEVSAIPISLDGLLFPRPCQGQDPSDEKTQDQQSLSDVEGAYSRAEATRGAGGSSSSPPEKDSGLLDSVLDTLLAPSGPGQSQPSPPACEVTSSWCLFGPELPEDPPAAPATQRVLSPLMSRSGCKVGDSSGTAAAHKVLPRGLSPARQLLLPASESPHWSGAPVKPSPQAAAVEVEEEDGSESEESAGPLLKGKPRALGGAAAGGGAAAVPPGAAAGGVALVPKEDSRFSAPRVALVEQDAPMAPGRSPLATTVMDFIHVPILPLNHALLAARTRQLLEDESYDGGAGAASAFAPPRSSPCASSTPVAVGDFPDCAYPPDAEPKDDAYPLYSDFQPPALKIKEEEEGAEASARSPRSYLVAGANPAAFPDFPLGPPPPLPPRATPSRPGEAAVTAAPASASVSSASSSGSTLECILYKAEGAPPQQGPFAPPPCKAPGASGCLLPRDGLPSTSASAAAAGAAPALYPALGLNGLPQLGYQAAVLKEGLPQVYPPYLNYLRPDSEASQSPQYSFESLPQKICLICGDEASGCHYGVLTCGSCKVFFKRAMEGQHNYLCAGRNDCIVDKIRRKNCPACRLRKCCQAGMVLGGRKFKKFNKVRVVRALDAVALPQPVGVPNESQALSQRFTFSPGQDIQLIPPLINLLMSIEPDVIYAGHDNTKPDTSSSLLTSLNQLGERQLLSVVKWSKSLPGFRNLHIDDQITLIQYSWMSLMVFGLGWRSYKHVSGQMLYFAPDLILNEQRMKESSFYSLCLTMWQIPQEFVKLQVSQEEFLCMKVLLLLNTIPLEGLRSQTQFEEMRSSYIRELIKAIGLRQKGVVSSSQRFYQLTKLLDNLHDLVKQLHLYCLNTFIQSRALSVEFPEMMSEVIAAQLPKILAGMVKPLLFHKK
# Procedure, shortened: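 Fluorescence from LiveBLAzer B/G FRET substrate cleavage (2 hr, RT) reported PR activation in PR-UAS-bla HEK 293T cells treated 16 hr at 37C/5% CO2 with compounds; medium contained 2% charcoal-stripped FBS.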
# [3] = qHTS assay to identify small molecule antagonists of the TGF-beta/Smad signaling pathway - cell viability counter screen (AID 1346824); details: SBE-bla HEK293T viability, CellTiter-Glo luminescence; series mostly up to 76.8 µM; note: nearly all actives have a fitted effect of over 50% in size
# Procedure, shortened: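 SBE-bla HEK 293T cells, incubated overnight, then compound plus 0.25 ng/mL TGF-beta1 (stock added) for 5 hr at 37 C. Viability was read in the same wells by CellTiter-Glo luminescence after 30 min at room temperature.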
# [4] = qHTS assay to identify small molecule agonists of the TGF-beta/Smad signaling pathway - cell viability counter screen (AID 1346829); details: SBE-bla HEK293T viability, CellTiter-Glo luminescence, 5 h; series mostly up to 76.8 µM; note: top concentration of the series differs between compounds; nearly all actives have a fitted effect of over 45% in size
# Procedure, shortened: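 HEK 293T SBE-bla line, 5 hr compound exposure at 37 C, multiplexed CellTiter-Glo viability read by luminescence.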
# [5] = qHTS assay to identify small molecule agonists of the TGF-beta/Smad signaling pathway (AID 1346859; active = well fitted activation curve with a large enough effect in the signal ratio in the repeat runs, not every such curve was filed as active; the % refers to the signal ratio); details: SBE-bla HEK293T, TGF-beta/Smad beta-lactamase reporter, 5 h; series mostly up to 76.8 µM
# Procedure, shortened: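 After overnight seeding, SBE-bla HEK 293T cells are dosed with compounds in DMSO and kept 5 hr at 37 C, 5% CO2. LiveBLAzer-type FRET substrate is then applied for 2 hr at room temperature.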
# [6] = Caspase-3/7 induction in HepG2 cells by small molecules, qHTS assay (AID 1346978); details: HepG2 caspase-3/7 activation, Caspase-Glo luminescence, 17 h; series mostly up to 92.4 µM; note: nearly all actives have a fitted effect of over 15% in size
# Procedure, shortened: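 Wild-type HepG2 cells, 2,000/well, settled 5 hr at 37 C and 5% CO2, then compound-treated for 17 hr; caspase-3/7 activity read by luminescent Caspase-Glo 3/7 after 30 min at room temperature.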
# [7] = Caspase-3/7 induction in CHO-K1 cells by small molecules, qHTS cell viability counter screen (AID 1346979); details: CellTiter-Fluor fluorescence, 17 h; series mostly up to 92.4 µM; note: nearly all actives have a fitted effect of over 35% in size
# Procedure, shortened: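 Viability readout by fluorescence (CellTiter-Fluor) on wild-type CHO-K1 cells exposed for 16hr at 37C and 5% CO2 to compounds delivered in DMSO; reagent incubated 1hr before reading.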
# [8] = Caspase-3/7 induction in CHO-K1 cells by small molecules, qHTS assay (AID 1346980); details: CHO-K1 caspase-3/7 induction, Caspase-Glo luminescence, 17 h; series mostly up to 92.4 µM; note: nearly all actives have a fitted effect of over 15% in size
# Procedure, shortened: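 Wild-type CHO-K1 cells exposed to compounds for 17hr at 37 C, 5% CO2. Caspase-3/7 activity then measured by Caspase-Glo 3/7 luminescence after 30min at room temperature.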
# [9] = Caspase-3/7 induction in HepG2 cells by small molecules, qHTS cell viability counter screen (AID 1346981); details: CellTiter-Fluor fluorescence, 17 h; series mostly up to 92.4 µM; note: nearly all actives have a fitted effect of over 30% in size
# Procedure, shortened: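 HepG2, WT, 2,000 cells/well; 5 hr pre-incubation 37 C/5% CO2; compound pin-transferred from DMSO; 16 hr exposure; CellTiter-Fluor, 1 hr; fluorescence read.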
# [10] = molecular target: Nuclear receptor subfamily 1 group I member 2 (Homo sapiens) (UniProt O75469); assay: Human pregnane X receptor (PXR) small molecule agonists, qHTS assay (AID 1346982); details: PXR-Luc HepG2, CYP3A4 luciferase reporter, 24 h; series mostly up to 92.4 µM; note: nearly all actives have a fitted effect of over 35% in size; note: potency is the fitted concentration of half-maximal effect
# Nuclear receptor subfamily 1 group I member 2 (Homo sapiens), sequence (O75469 whole entry, looked up): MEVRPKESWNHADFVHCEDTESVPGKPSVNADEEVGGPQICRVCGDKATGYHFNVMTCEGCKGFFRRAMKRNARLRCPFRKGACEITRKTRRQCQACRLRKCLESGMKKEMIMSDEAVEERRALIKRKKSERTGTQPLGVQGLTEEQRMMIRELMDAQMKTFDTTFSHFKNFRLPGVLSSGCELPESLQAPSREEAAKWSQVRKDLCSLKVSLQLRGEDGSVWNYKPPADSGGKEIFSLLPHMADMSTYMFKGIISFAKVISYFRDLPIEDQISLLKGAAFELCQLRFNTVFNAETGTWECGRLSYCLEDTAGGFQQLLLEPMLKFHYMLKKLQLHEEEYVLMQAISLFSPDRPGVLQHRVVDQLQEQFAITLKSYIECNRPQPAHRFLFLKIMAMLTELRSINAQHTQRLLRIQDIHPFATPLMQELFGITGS
# Procedure, shortened: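 Luciferase signal from ONE-Glo (30 min, room temperature) measured activation of hPXR-driven CYP3A4 reporter expression in PXR-Luc HepG2 cells treated with compounds for 24 hr at 37 C.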
# [11] = qHTS assay to identify small molecule antagonists of the progesterone receptor (PR) signaling pathway - cell viability counter screen (AID 1346798); details: PR-UAS-bla HEK293T viability, CellTiter-Glo luminescence, 16 h; series mostly up to 92.4 µM; note: nearly all actives have a fitted effect of over 50% in size; note: potency is the fitted concentration of half-maximal effect
# Procedure, shortened: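 CellTiter-Glo luminescence; PR-UAS-bla HEK293T, 3,000 cells/well; compound + R5020, 16 hr, 37C/5% CO2; 30 min RT before read.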
# [12] = molecular target: Thyrotropin-releasing hormone receptor (Homo sapiens) (UniProt P34981); assay: qHTS assay to identify small molecule antagonists of the thyrotropin-releasing hormone receptor (TRHR) signaling pathway (AID 1346877; active = well fitted inhibition curve with a large enough effect in the repeat runs, not every such curve was filed as active); details: TRHR-HEK293, TRH-induced calcium fluorescence, antagonist mode; series mostly up to 51.3 µM
# Thyrotropin-releasing hormone receptor (Homo sapiens), sequence (P34981 whole entry, looked up): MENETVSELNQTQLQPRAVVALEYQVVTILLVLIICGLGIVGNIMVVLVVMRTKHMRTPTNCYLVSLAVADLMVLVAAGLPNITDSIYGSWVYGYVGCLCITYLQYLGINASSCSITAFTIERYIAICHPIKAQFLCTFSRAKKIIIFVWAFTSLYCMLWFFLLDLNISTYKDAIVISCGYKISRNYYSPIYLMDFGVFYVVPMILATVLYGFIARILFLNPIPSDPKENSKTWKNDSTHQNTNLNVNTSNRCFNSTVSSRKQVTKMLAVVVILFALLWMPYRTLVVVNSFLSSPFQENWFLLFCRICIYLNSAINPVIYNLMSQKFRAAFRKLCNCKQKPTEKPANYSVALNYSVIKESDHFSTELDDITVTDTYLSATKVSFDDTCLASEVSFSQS
# Procedure, shortened: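 Intracellular calcium fluorescence, read kinetically every second over 3 min, reports TRH-evoked signalling in HEK293 cells carrying TRHR. Test compounds were added 5 min ahead of a 1 nM TRH challenge.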
# [13] = molecular target: Thyrotropin-releasing hormone receptor (Homo sapiens) (UniProt P34981); assay: qHTS assay to identify small molecule agonists of the thyrotropin-releasing hormone receptor (TRHR) signaling pathway (AID 1346891; calls by dose curve;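 note: HEK293 cells expressing TRHR with calcium dye readout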); details: TRHR-HEK293 calcium fluorescence, agonist mode; series mostly up to 57.6 µM
# Procedure, shortened: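 Compounds were tested as agonists at 15 concentrations, in triplicate, on TRHR-Hek293 cells; calcium-sensitive dye fluorescence was recorded for 3 min following addition.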
# [14] = Human pregnane X receptor (PXR) small molecule agonists, qHTS cell viability counter screen (AID 1346977); details: PXR-Luc HepG2 viability, CellTiter-Fluor, 24 h; series mostly up to 92.4 µM; note: nearly all actives have a fitted effect of over 50% in size
# Procedure, shortened: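 Viability counter screen: CellTiter-Fluor signal in PXR-Luc HepG2 cells, 24hr compound exposure, 37C, 5% CO2.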
# [15] = molecular target: Cytochrome P450 2D6 (Homo sapiens) (UniProt P10635); assay: Cytochrome P450 Family 2 Subfamily D Member 6 (CYP2D6) small molecule antagonists: luciferase reporter qHTS assay (AID 1671196); details: P450-Glo CYP2D6 enzyme assay, luciferin luminescence, 1 h; series mostly up to 115 µM; note: nearly all actives have a fitted effect of over 50% in size; note: potency is the fitted concentration of half-maximal effect
# Cytochrome P450 2D6 (Homo sapiens), sequence (P10635 whole entry, looked up): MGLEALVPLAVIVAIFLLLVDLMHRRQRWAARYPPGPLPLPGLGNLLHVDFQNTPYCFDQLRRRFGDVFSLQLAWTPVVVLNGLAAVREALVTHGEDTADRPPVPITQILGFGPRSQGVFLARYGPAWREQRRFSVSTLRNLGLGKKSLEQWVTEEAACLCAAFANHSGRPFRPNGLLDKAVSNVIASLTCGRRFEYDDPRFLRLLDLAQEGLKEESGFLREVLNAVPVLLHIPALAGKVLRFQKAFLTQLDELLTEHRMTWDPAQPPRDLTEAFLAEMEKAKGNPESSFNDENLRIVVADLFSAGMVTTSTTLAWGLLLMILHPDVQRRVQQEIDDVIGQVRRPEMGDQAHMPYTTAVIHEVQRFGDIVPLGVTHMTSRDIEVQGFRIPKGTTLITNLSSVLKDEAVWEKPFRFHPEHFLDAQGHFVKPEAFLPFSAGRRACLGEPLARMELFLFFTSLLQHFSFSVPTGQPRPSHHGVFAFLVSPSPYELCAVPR
# Procedure, shortened: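 Read-out is luminescence from luciferin formed by CYP2D6 turnover of a proluciferin substrate, recorded as relative luminescence units. Reactions ran 1 h at room temperature after NADPH regeneration solution was added.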
# [16] = molecular target: Nuclear receptor subfamily 1 group I member 2 (Rattus norvegicus) (UniProt Q9R1A7); assay: Rat pregnane X receptor (rPXR) activation by small molecules, qHTS assay (AID 1346983); details: rPXR luciferase reporter cells, One-Glo luminescence, 24 h; max activation: stronger effect = higher value; note: nearly all actives have a fitted effect of over 20% in size
# Nuclear receptor subfamily 1 group I member 2 (Rattus norvegicus), sequence (Q9R1A7 whole entry, looked up): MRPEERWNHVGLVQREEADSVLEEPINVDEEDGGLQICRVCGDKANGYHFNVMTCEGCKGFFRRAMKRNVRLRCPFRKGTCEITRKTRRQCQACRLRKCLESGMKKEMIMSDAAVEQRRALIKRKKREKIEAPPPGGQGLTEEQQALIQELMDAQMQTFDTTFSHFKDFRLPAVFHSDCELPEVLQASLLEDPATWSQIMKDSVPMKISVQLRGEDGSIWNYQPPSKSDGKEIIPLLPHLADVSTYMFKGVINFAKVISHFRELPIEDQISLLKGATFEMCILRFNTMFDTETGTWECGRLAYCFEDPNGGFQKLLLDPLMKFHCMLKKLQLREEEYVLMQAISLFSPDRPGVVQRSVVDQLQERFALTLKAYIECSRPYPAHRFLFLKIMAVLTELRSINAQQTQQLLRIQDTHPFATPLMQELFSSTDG
# Procedure, shortened: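 Cell-based rPXR activation assay: rPXR cells, 2,000 per well, rested 5hr at 37 C, then exposed to compounds in DMSO for 24 hr at 37 C. Luciferase activity read by One-Glo luminescence after 30 min at room temperature.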
# [17] = molecular target: Progesterone receptor (Homo sapiens) (UniProt P06401); assay: qHTS assay to identify small molecule antagonists of the progesterone receptor (PR) signaling pathway (AID 1346795; active = well fitted inhibition curve with a large enough effect in the signal ratio in the repeat runs, not every such curve was filed as active; the % refers to the signal ratio); details: PR-UAS-bla HEK293T, beta-lactamase FRET ratio, 16 h; series mostly up to 92.4 µM
# Procedure, shortened: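 Fluorescence intensity measured 2 hr after adding beta-lactamase FRET substrate to PR-UAS-bla HEK293T cells that had been co-treated 16 hr with compound and 1 nM R5020 (final concentration) in 2% charcoal-stripped FBS.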
# [18] = qHTS assay to identify small molecule agonists of the progesterone receptor (PR) signaling pathway - cell viability counter screen (AID 1346799; calls by dose curve; note: nearly all actives have a fitted effect of over 45% in size); details: PR-UAS-bla HEK293T viability, CellTiter-Glo luminescence, 16 h; series mostly up to 92.4 µM
# Procedure, shortened: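 In parallel with the beta-lactamase readout, cytotoxicity toward PR-UAS-bla HEK293T cells was measured by CellTiter-Glo luminescence following 16 hr compound incubation in 2% charcoal-stripped FBS medium.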
# [19] = molecular target: Nuclear receptor subfamily 1 group I member 2 (Homo sapiens) (UniProt O75469); assay: CYP3A4 induction through human pregnane X receptor (PXR) by small molecules, qHTS assay (AID 1346984); details: DPX-2 HepG2 PXR, CYP3A4-luciferin luminescence, 24 h; series mostly up to 46.1 µM; note: nearly all actives have a fitted effect of over 40% in size
# Procedure, shortened: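 Luminescence readout: luciferase signal after One-Glo (30 min, room temperature), following 3 h at 37C with 3uM final Luciferin-IPA P450 substrate. Cells were DPX-2 (HepG2, PXR/CYP3A4-luc co-transfected) dosed for 24 h.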
# [20] = molecular target: Nuclear receptor subfamily 1 group I member 2 (Homo sapiens) (UniProt O75469); assay: Human pregnane X receptor (PXR) activation by small molecules, qHTS assay (AID 1346985); details: DPX-2 HepG2 CYP3A4-luciferase, 24 h; series mostly up to 38.3 µM; note: nearly all actives have a fitted effect of over 40% in size
# Procedure, shortened: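 DPX-2 cells (HepG2 co-transfected with a PXR response element and a CYP3A4-promoter luciferase construct) were seeded at 2,000 per well, rested 5 hr at 37C, then exposed to DMSO-dissolved compounds for 24 hr. Activation was read as luciferase luminescence.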
smiles,measurement,setting,value
CNCC[C@@H](Oc1ccccc1C)c1ccccc1,Potency,[1],inactive
same,outcome,[2],inactive
same,Potency,[3],inactive
same,Potency,[4],inactive
same,outcome,[5],inactive
same,outcome,[6],inactive
same,Potency,[7],inactive
same,Potency,[8],inactive
same,Potency,[9],inactive
same,Potency,[10],inactive
Nc1nc(N)c2nc(CNc3ccc(C(=O)N[C@@H](CCC(=O)O)C(=O)O)cc3)cnc2n1,Potency,[1],inactive
same,outcome,[2],inactive
same,Potency,[11],inactive
same,outcome,[12],inactive
same,Potency,[13],inactive
same,Potency,[14],inactive
same,Potency,[7],inactive
same,Potency,[8],inactive
same,Potency,[9],inactive
Cc1ccc2c(ccc3ccccc32)c1,Potency,[1],inactive
same,outcome,[2],inactive
same,Potency,[11],inactive
same,Potency,[3],inactive
same,Potency,[4],inactive
same,outcome,[5],inactive
same,outcome,[12],inactive
same,Potency,[13],inactive
same,Potency,[14],inactive
same,Potency,[7],inactive
same,Potency,[8],inactive
same,Potency,[9],inactive
CCOC(=O)C1=C(C)NC(C)=C(C(=O)OC)C1c1cccc([N+](=O)[O-])c1 (stereo unspecified),Potency,[1],inactive
same,outcome,[2],inactive
same,Potency,[3],inactive
same,Potency,[4],inactive
same,outcome,[5],inactive
same,outcome,[12],inactive
same,Potency,[14],inactive
same,outcome,[6],inactive
same,Potency,[9],inactive
same,Potency,[15],inactive
COc1ccc([C@@H]2Sc3ccccc3N(CCN(C)C)C(=O)[C@@H]2OC(C)=O)cc1,Potency,[1],inactive
same,outcome,[2],inactive
same,Potency,[11],21.1 µM (active)
same,Potency,[3],inactive
same,Potency,[4],inactive
same,outcome,[5],inactive
same,Potency,[14],inactive
same,outcome,[6],inactive
same,Potency,[7],inactive
same,Potency,[8],inactive
same,Potency,[9],inactive
same,max activation,[16],-0.277%
CC(=O)N(CC(=O)N(C)C)c1ccccc1,Potency,[1],inactive
same,Potency,[17],inactive
same,Potency,[11],inactive
same,Potency,[18],inactive
same,Potency,[3],inactive
same,Potency,[4],inactive
same,outcome,[5],inactive
same,outcome,[12],inactive
same,Potency,[13],inactive
same,Potency,[14],inactive
same,outcome,[6],inactive
same,Potency,[7],inactive
same,Potency,[8],inactive
same,Potency,[9],inactive
same,Potency,[10],inactive
same,Potency,[15],inactive
O=c1c2ccccc2nnn1CCl,Potency,[1],inactive
same,outcome,[2],inactive
same,Potency,[11],inactive
same,Potency,[3],inactive
same,Potency,[4],inactive
same,outcome,[5],inactive
same,outcome,[12],inactive
same,Potency,[13],inactive
same,Potency,[14],inactive
same,Potency,[7],inactive
same,Potency,[8],inactive
same,Potency,[9],inactive
same,Potency,[10],61.1 µM (active)
same,Potency,[15],14.2 µM (active)
O=C1Nc2cc(Cl)ccc2Oc2ccccc21,Potency,[1],inactive
same,outcome,[2],inactive
same,Potency,[3],inactive
same,Potency,[4],inactive
same,outcome,[5],inactive
same,outcome,[12],inactive
same,Potency,[14],inactive
same,outcome,[6],inactive
same,Potency,[8],inactive
same,Potency,[10],inactive
same,Potency,[15],inactive
Cn1c(N)nc2nc[nH]c2c1=O,Potency,[1],inactive
same,outcome,[2],inactive
same,Potency,[18],inactive
same,Potency,[3],inactive
same,Potency,[4],inactive
same,outcome,[5],inactive
same,outcome,[12],inactive
same,Potency,[14],inactive
same,outcome,[6],inactive
same,Potency,[8],inactive
same,Potency,[9],inactive
same,Potency,[10],inactive
NC[C@H]1O[C@H](O[C@H]2[C@H](O)[C@@H](O[C@H]3O[C@H](CO)[C@@H](O)[C@H](N)[C@H]3O)[C@H](N)C[C@@H]2N)[C@H](O)[C@@H](O)[C@@H]1O,"activity change, negative = cytotoxicity",[1],-3.74% [at 8.39 µM]
same,activation,[2],0.496% [at 8.39 µM]
same,"activity change, negative = cytotoxicity",[11],1.76% [at 8.39 µM]
same,"viability change, negative = cytotoxic",[3],0.819% [at 6.97 µM]
same,"activity change, negative = cytotoxicity",[4],4.11% [at 6.97 µM]
same,activation,[5],-1.71% [at 6.97 µM]
same,"activity change, negative = cytotoxicity",[14],-6.07% [at 8.39 µM]
same,caspase activation,[6],0.334% [at 8.39 µM]
same,caspase-3/7 activation,[8],1.24% [at 8.39 µM]
same,"activity change, negative = cytotoxicity",[9],-2.29% [at 8.39 µM]
same,activation,[10],13.1% [at 8.39 µM]
same,max activation,[16],-1%
same,Potency,[19],inactive
same,Potency,[20],inactive
same,"activity change, negative = inhibition",[15],-0.562% [at 10.5 µM]
